Reference: PubChem BioAssay
The source made the active and inactive calls. Unless noted, the rule behind the calls is not given here.

Experiments:
[1] = kinase inhibitors against Plasmodium liver-stage infection, cell-based, known kinase inhibitor set, luminescence, hepatoma host viability (AID 624392); conditions: Plasmodium liver stage in hepatoma cells, luciferase luminescence, concentration not given here; liver cell % of control: measured here: host liver cell viability; parasite % of control: stronger effect = lower value;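 note: infected cells incubated roughly two days before readout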
[2] = modulators of glucocorticoid suppression of NF-kB, cell-based, luciferase, IL-1B stimulus, dexamethasone (AID 624486); conditions: NF-kB luciferase reporter, IL-1B + dexamethasone, luminescence; percent of negative control (+Dex): actives lie on both sides, concentration not given here; z-score: measured here: IL-1B alone, no Dex;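 for percent of negative control (+Dex): 100% = mean signal of vehicle control wells on the plate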
[3] = kinase inhibitors altering Pseudomonas killing of worms, whole organism (AID 651566);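 note: tested at 14 µM; sign flipped so higher z means a lower ratio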; conditions: C. elegans killed by P. aeruginosa, survival ratio
[4] = activators of macrophage pro-inflammatory response, cell-based, murine, luminescence (AID 652131); conditions: murine macrophage pro-inflammatory reporter, stronger effect = higher value
[5] = biological target: Cellular tumor antigen p53 (Homo sapiens) (UniProt P04637); test: kinase inhibitors altering GFP-p53 stability in HPV16-positive cells, imaging, known kinase inhibitor set, EGFP/DsRed ratio (AID 1053116); conditions: stronger effect = higher value; EGFP object count: measured here: GFP-p53 positive objects count;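 note: cells exposed to compounds for 24 h at 37 °C before reading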
Sequence of Cellular tumor antigen p53 (Homo sapiens) (P04637 whole entry, looked up): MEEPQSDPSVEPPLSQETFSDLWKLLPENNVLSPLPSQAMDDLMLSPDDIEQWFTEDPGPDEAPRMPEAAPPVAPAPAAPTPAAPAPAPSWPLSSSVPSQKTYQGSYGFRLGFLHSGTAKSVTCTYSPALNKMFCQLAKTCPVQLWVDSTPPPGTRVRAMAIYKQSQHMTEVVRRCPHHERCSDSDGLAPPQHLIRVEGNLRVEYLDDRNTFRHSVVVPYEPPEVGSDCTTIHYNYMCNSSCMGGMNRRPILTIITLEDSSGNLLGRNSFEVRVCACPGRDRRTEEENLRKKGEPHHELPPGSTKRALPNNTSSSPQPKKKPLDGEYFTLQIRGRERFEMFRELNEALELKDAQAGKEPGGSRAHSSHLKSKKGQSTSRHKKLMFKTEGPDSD

[6] = IRF3 reporter activation in THP-1 macrophages, cell-based, PMA-stimulated THP-1, luminescence (AID 1053176); conditions: PMA-differentiated THP-1, IRF3 reporter luminescence; stronger effect = higher value
[7] = survival rescue of mitochondrial mutant cells in low glucose, primary screen, MELAS cybrids, Rieske KO mouse fibroblasts, CellTiter-Glo (AID 1508586;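 active = mean z-score across replicates of 1.96 or higher in either the MELAS or the Rieske mutant cell line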;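 note: z relative to plate mean and SD of compound and empty wells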)
[8] = MELAS cybrid survival, CellTiter-Glo 48 h, stronger effect = higher value
[9] = Rieske KO mouse fibroblast survival, CellTiter-Glo 72 h

Structure (SMILES) | liver cell % of control [1] | parasite % of control [1] | percent of negative control (+Dex) [2] | z-score [2] | z-score [3] | z-score [4] | EGFP object count [5] | EGFP/DsRed ratio [5] | fraction signal [6] | z-score [7, 8] | z-score [7, 9]
O=C1Nc2ccccc2/C1=C1\CCc2cc(O)ccc21 | 77.7% | 108% (inactive) | 114% (inactive) | 1.81 | -1.72 (inactive) | 3.73 (inactive) | 8.5 | 0.108 (inactive) | -0.013 (inactive) | -0.0823 (inactive) | -0.0427
CS(=O)(=O)Nc1cccc(-c2ccc3c(NC(=O)C4CC4)n[nH]c3c2)c1 | 89.6% | 233% (inactive) | 96% (inactive) | 0.535 | 0.185 (inactive) | -0.214 (inactive) | 7 | 0.137 (inactive) | -0.0065 (inactive) | -0.446 (inactive) | -0.47
CC(=O)Nc1cccc(C#Cc2cncnc2Nc2ccc(OCc3cccc(F)c3)c(Cl)c2)c1 | 111% | 108% (inactive) | 89.5% (inactive) | -0.925 | 0.045 (inactive) | -0.803 (inactive) | 3.5 | 0.169 (inactive) | 0.0085 (inactive) | -0.744 (inactive) | 0.00771
Cc1ccc(NC(=O)CC2CC2)cc1-c1ccc(C(=O)NCC2CC2)cc1 | 75.5% | 149% (inactive) | 98.5% (inactive) | 0.735 | -1.18 (inactive) | 0.093 (inactive) | 6 | 0.154 (inactive) | -0.006 (inactive) | -0.893 (inactive) | -0.555
C#Cc1cccc(Nc2ncnc3ccc(OCCCCNCCS(C)(=O)=O)cc23)c1 | 80.2% | 197% (inactive) | 70.5% (inactive) | -1.95 | 0.035 (inactive) | -0.695 (inactive) | 4 | 0.148 (inactive) | 0.0175 (inactive) | -0.125 (inactive) | -0.333
CS(=O)(=O)Nc1ccc(-c2ccc3c(NC(=O)C4CC4)n[nH]c3c2)cc1 | 98.9% | 96.9% (inactive) | 94% (inactive) | 0.82 | 0.39 (inactive) | -0.745 (inactive) | 3 | 0.0815 (inactive) | -0.009 (inactive) | 0.24 (inactive) | -0.0618
CC1=C(C(=O)Nc2ccc3[nH]ncc3c2)C(c2ccc(Cl)c(Cl)c2)CC(=O)N1 (stereo not given) | 100% | 160% (inactive) | 83.5% (inactive) | -1.08 | -0.52 (inactive) | -0.714 (inactive) | 2 | 0.0149 (inactive) | -0.0025 (inactive) | -0.00134 (inactive) | -0.0171
COC(=O)c1cncc(/C=C/c2c(C)cc(O)cc2C)c1 | 108% | 131% (inactive) | 108% (inactive) | 1.96 | 0.295 (inactive) | -0.608 (inactive) | 4.5 | 0.286 (inactive) | -0.0065 (inactive) | 0.159 (inactive) | 0.14
COC(=O)Nc1nc2ccc(Oc3ccc(NC(=O)Nc4cccc(Br)c4)cc3)cc2[nH]1 | 77.3% | 247% (inactive) | 104% (inactive) | 0.65 | -0.435 (inactive) | 0.412 (inactive) | 6.5 | 0.0884 (inactive) | -0.001 (inactive) | 0.278 (inactive) | -0.0385
CCn1c(-c2nonc2N)nc2ccccc21 | 97.5% | 113% (inactive) | 80% (inactive) | -0.405 | 0.585 (inactive) | 0.013 (inactive) | 3 | 0.0652 (inactive) | -0.0025 (inactive) | -0.294 (inactive) | -0.443
Cc1nnc(-c2ccc(C)c(-c3ccc(C(=O)NCc4ccc(Cl)cc4)cc3)c2)o1 | 161% | 31.3% (inactive) | 106% (inactive) | 1.07 | 0.9 (inactive) | -0.451 (inactive) | 2 | 0.079 (inactive) | -0.0105 (inactive) | -0.978 (inactive) | -0.533
COc1cc(N2CCN(C(C)C)CC2)ccc1Nc1nc(Nc2cccc3ncccc23)c2cc[nH]c2n1 | 96.4% | 180% (inactive) | 92.5% (inactive) | -0.235 | 0.32 (inactive) | -0.489 (inactive) | 1 | 0.00687 (inactive) | -0.0005 (inactive) | -1.02 (inactive) | -0.0497
COc1ccc(-c2ccncc2)cc1C(N)=O | 85.3% | 135% (inactive) | 90% (inactive) | -0.52 | 0.46 (inactive) | 0.337 (inactive) | 4 | 0.12 (inactive) | -0.004 (inactive) | -0.169 (inactive) | -0.232
NS(=O)(=O)c1ccc(Nc2ncc(-c3ccccc3)o2)cc1 | 108% | 123% (inactive) | 117% (inactive) | 0.745 | -0.98 (inactive) | 0.209 (inactive) | 3.5 | 0.0759 (inactive) | -0.0035 (inactive) | 1.06 (inactive) | -0.0466
CC(C)COC(=O)c1ccc2[nH]c(O)c(C=Nc3ccc(S(N)(=O)=O)cc3)c2c1 | 61% | 105% (inactive) | 108% (inactive) | 0.975 | 0.47 (inactive) | -1.9 (inactive) | 3.5 | 0.0968 (inactive) | -0.013 (inactive) | -0.896 (inactive) | 0.112
Cn1cc(C2=C(c3cn(C)c4cc(Cl)ccc34)C(=O)NC2=O)c2ccccc21 | 82.6% | 48.4% (inactive) | 126% (active) | -0.405 |  |  | 31 | 0.0945 (inactive) | -0.009 (inactive) |  | 

Structure (SMILES) | liver cell % of control [1] | parasite % of control [1] | percent of negative control (+Dex) [2] | z-score [2] | z-score [3] | z-score [4] | EGFP object count [5] | EGFP/DsRed ratio [5] | fraction signal [6] | z-score [7, 8] | z-score [7, 9]
Cc1cc(C)c2c(n1)sc1c(N)ncnc12 | 173% | 24.3% (inactive) | 68.5% (active) | -2.76 |  |  | 2.5 | 0.0145 (inactive) | 0.0035 (inactive) |  | 
Cn1c(=O)c(Oc2ccc(F)cc2)cc2cnc(NC3CCOCC3)nc21 | 106% | 64.1% (inactive) | 104% (inactive) | 0.86 |  |  | 3.5 | 0.251 (inactive) | -0.0055 (inactive) |  | 
CS(=O)(=O)CCNCc1nc(-c2ccc3ncnc(Nc4ccc(F)c(Cl)c4)c3c2)cs1 | 103% | 148% (inactive) | 70.5% (inactive) | -1.57 | 0.63 (inactive) | 2.24 (inactive) | 6.5 | 0.211 (inactive) | 0.002 (inactive) | 0.0696 (inactive) | -0.331
COc1cccc(C2=C(c3c(C)n(C)c4ccccc34)C(=O)NC2=O)c1 | 97.6% | 66.1% (inactive) | 91% (inactive) | -0.5 |  |  | 6 | 0.121 (inactive) | -0.0005 (inactive) |  | 
Nc1c(C(=O)c2cccc(-c3cccnc3)c2)cnn1-c1ccc(F)cc1F | 175% | 28.3% (inactive) | 110% (inactive) | 0.74 |  |  | 4.5 | 0.0328 (inactive) | 0.0015 (inactive) |  | 
Cc1ccc(C)c(C2=C(c3cn(C)c4ccccc34)C(=O)NC2=O)c1 | 166% | 33% (inactive) | 102% (inactive) | -1.65 |  |  | 33.5 | 0.361 (inactive) | 0.0035 (inactive) |  | 
CCCn1cc(C2=C(c3cn(C)c4ccccc34)C(=O)NC2=O)c2ccccc21 | 101% | 78.5% (inactive) | 102% (inactive) | 0.09 |  |  | 17.5 | 0.158 (inactive) | 0.0035 (inactive) |  | 
CC(C)c1[nH]nc2c1N=C(c1ccccc1Cl)c1cc([N+](=O)[O-])ccc1N2 | 105% | 61.2% (inactive) | 108% (inactive) | 0.05 |  |  | 50.5 | 1.11 (active) | -0.0115 (inactive) |  | 
COc1ccc(-c2cc3c(N)ncnc3o2)cc1 | 106% | 203% (inactive) | 118% (inactive) | 2.92 | 0.775 (inactive) | 1.8 (inactive) | 6.5 | 0.215 (inactive) | -0.014 (inactive) | 1.14 (inactive) | 0.359
Cn1cc(C2=C(n3ccc4ccccc43)C(=O)NC2=O)c2ccccc21 | 130% | 37.7% (inactive) | 95.5% (inactive) | 0.125 |  |  | 4 | 0.178 (inactive) | -0.0025 (inactive) |  | 
CS(=O)(=O)N1CCC(Nc2ncc(C(=O)c3c(F)cccc3F)c(N)n2)CC1 | 89.5% | 70.6% (inactive) | 88.5% (inactive) | -0.28 |  |  | 2 | 0.123 (inactive) | -0.005 (inactive) |  | 
CNc1ncc2cc(Oc3ccc(F)cc3F)c(=O)n(C)c2n1 | 109% | 65.3% (inactive) | 94.5% (inactive) | 1.49 |  |  | 2.5 | 0.0112 (inactive) | -0.001 (inactive) |  | 
COc1ccc2c(C3=C(c4cn(C)c5ccccc45)C(=O)NC3=O)cn(C)c2c1 | 79.3% | 31.4% (inactive) | 113% (inactive) | -1.48 |  |  | 66 | 0.456 (inactive) | -0.007 (inactive) |  | 
CN1CCN(CC#Cc2cccc(C(=O)c3cnn(-c4ccc(F)cc4)c3N)c2)CC1 | 96.5% | 46.3% (inactive) | 104% (inactive) | 0.495 |  |  | 3.5 | 0.0523 (inactive) | 0.0015 (inactive) |  | 
Nc1c(C(=O)c2cccc(-c3ccncc3)c2)cnn1-c1ccc(F)cc1 | 101% | 36.5% (inactive) | 95.5% (inactive) | 0.895 |  |  | 2 | 0.219 (inactive) | -0.003 (inactive) |  | 
